# Data taken from the supplement of paper PMC4466140.
# Assays:
# Experiment in all cases: SPOT peptide array binding signal intensity (averaged, normalized) (arbitrary units (background-subtracted, floor 0; scale differs between SH3 domains)); higher = stronger binding of the SH3 domain to the peptide
# AgAbp1 = biological target: AgAbp1
# Method in brief: (§1)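 To measure binding, SH3 domains from four yeast species were fused to GST, expressed in E. coli BL21(DE3) and purified on glutathione Sepharose. Each domain was incubated at 10 μg/ml overnight at 4°C on cellulose membranes with synthetic 15-mer peptides whose cysteines were replaced by serines. Anti-GST antibody, an HRP anti-mouse secondary and luminol were used for detection, and images were quantified with Genespotter. Reported binding signal is normalized, background-subtracted spot intensity averaged over replicates, in arbitrary units that differ between domains.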
# AgBbc1 = biological target: AgBbc1
# Method in brief: as §1
# AgBem1-D1 = biological target: AgBem1-D1
# Method in brief: as §1
# AgBzz1-D1 = biological target: AgBzz1-D1
# Method in brief: as §1
# AgBzz1-D2 = biological target: AgBzz1-D2
# Method in brief: as §1
# AgCyk3 = biological target: AgCyk3
# Method in brief: as §1
# AgFus1 = biological target: AgFus1
# Method in brief: as §1
# AgHof1 = biological target: AgHof1
# Method in brief: as §1
# AgHse1 = biological target: AgHse1
# Method in brief: as §1
# AgLsb1 = biological target: AgLsb1
# Method in brief: as §1
# AgLsb4 = biological target: AgLsb4
# Method in brief: as §1
# AgMyo5 = biological target: AgMyo5
# Method in brief: as §1
# AgNbp2 = biological target: AgNbp2
# Method in brief: as §1
# AgRvs167 = biological target: AgRvs167
# Method in brief: as §1
# AgSho1 = biological target: AgSho1
# Method in brief: as §1
# AgSla1-D1-D2 = biological target: AgSla1-D1-D2
# Method in brief: as §1
# AgSla1-D3 = biological target: AgSla1-D3
# Method in brief: as §1
# CaAbp1-D1 = biological target: CaAbp1-D1
# Method in brief: as §1
# CaAbp1-D2 = biological target: CaAbp1-D2
# Method in brief: as §1
# CaBbc1 = biological target: CaBbc1
# Method in brief: as §1
# CaBem1-D1 = biological target: CaBem1-D1
# Method in brief: as §1
# CaBzz1-D1 = biological target: CaBzz1-D1
# Method in brief: as §1
# CaBzz1-D2 = biological target: CaBzz1-D2
# Method in brief: as §1
# CaCyk3 = biological target: CaCyk3
# Method in brief: as §1
# CaFus1 = biological target: CaFus1
# Method in brief: as §1
# CaHof1 = biological target: CaHof1
# Method in brief: as §1
# CaHse1 = biological target: CaHse1
# Method in brief: as §1
# CaLsb1 = biological target: CaLsb1
# Method in brief: as §1
# CaLsb4 = biological target: CaLsb4
# Method in brief: as §1
# CaMyo5 = biological target: CaMyo5
# Method in brief: as §1
# CaNbp2 = biological target: CaNbp2
# Method in brief: as §1
# CaRvs167 = biological target: CaRvs167
# Method in brief: as §1
# CaRvs167-3 = biological target: CaRvs167-3
# Method in brief: as §1
# CaSho1 = biological target: CaSho1
# Method in brief: as §1
# CaSla1-D1-D2 = biological target: CaSla1-D1-D2
# Method in brief: as §1
# CaSla1-D3 = biological target: CaSla1-D3
# Method in brief: as §1
# ScAbp1 = biological target: ScAbp1
# Method in brief: as §1
# ScBbc1 = biological target: ScBbc1
# Method in brief: as §1
# ScBem1-D1 = biological target: ScBem1-D1
# Method in brief: as §1
# ScBzz1-D1 = biological target: ScBzz1-D1
# Method in brief: as §1
# ScBzz1-D2 = biological target: ScBzz1-D2
# Method in brief: as §1
# ScCyk3 = biological target: ScCyk3
# Method in brief: as §1
# ScFus1 = biological target: ScFus1
# Method in brief: as §1
# ScHof1 = biological target: ScHof1
# Method in brief: as §1
# ScHse1 = biological target: ScHse1
# Method in brief: as §1
# ScLsb1 = biological target: ScLsb1
# Method in brief: as §1
# ScLsb2 = biological target: ScLsb2
# Method in brief: as §1
# ScLsb3 = biological target: ScLsb3
# Method in brief: as §1
# ScLsb4 = biological target: ScLsb4
# Method in brief: as §1
# ScMyo3 = biological target: ScMyo3
# Method in brief: as §1
# ScMyo5 = biological target: ScMyo5
# Method in brief: as §1
# ScNbp2 = biological target: ScNbp2
# Method in brief: as §1
# ScPex13 = biological target: ScPex13
# Method in brief: as §1
# ScRvs167 = biological target: ScRvs167
# Method in brief: as §1
# ScSho1 = biological target: ScSho1
# Method in brief: as §1
# ScSla1-D1-D2 = biological target: ScSla1-D1-D2
# Method in brief: as §1
# ScSla1-D3 = biological target: ScSla1-D3
# Method in brief: as §1
# SpAbp1-D1 = biological target: SpAbp1-D1
# Method in brief: as §1
# SpBbc1 = biological target: SpBbc1
# Method in brief: as §1
# SpBzz1-D1 = biological target: SpBzz1-D1
# Method in brief: as §1
# SpBzz1-D2 = biological target: SpBzz1-D2
# Method in brief: as §1
# SpCyk3 = biological target: SpCyk3
# Method in brief: as §1
# SpHof1 = biological target: SpHof1
# Method in brief: as §1
# SpHof1-2 = biological target: SpHof1-2
# Method in brief: as §1
# SpHof1-3 = biological target: SpHof1-3
# Method in brief: as §1
# SpHse1 = biological target: SpHse1
# Method in brief: as §1
# SpLsb1 = biological target: SpLsb1
# Method in brief: as §1
# SpLsb4 = biological target: SpLsb4
# Method in brief: as §1
# SpMyo1 = biological target: SpMyo1
# Method in brief: as §1
# SpNbp2 = biological target: SpNbp2
# Method in brief: as §1
# SpPex13 = biological target: SpPex13
# Method in brief: as §1
# SpRvs167 = biological target: SpRvs167
# Method in brief: as §1
# SpSla1-D1-D2 = biological target: SpSla1-D1-D2
# Method in brief: as §1
# SpSla1-D3 = biological target: SpSla1-D3
# Method in brief: as §1
binder,measurement,setting,value
VPVAPPPPPASLGQS,SPOT peptide array binding signal intensity,AgAbp1,≤ 0
same,SPOT peptide array binding signal intensity,AgBbc1,≤ 0
same,SPOT peptide array binding signal intensity,AgBem1-D1,15
same,SPOT peptide array binding signal intensity,AgBzz1-D1,0.5
same,SPOT peptide array binding signal intensity,AgBzz1-D2,≤ 0
same,SPOT peptide array binding signal intensity,AgCyk3,≤ 0
same,SPOT peptide array binding signal intensity,AgFus1,≤ 0
same,SPOT peptide array binding signal intensity,AgHof1,≤ 0
same,SPOT peptide array binding signal intensity,AgHse1,17
same,SPOT peptide array binding signal intensity,AgLsb1,0.25
same,SPOT peptide array binding signal intensity,AgLsb4,≤ 0
same,SPOT peptide array binding signal intensity,AgMyo5,4.25
same,SPOT peptide array binding signal intensity,AgNbp2,≤ 0
same,SPOT peptide array binding signal intensity,AgRvs167,3
same,SPOT peptide array binding signal intensity,AgSho1,≤ 0
same,SPOT peptide array binding signal intensity,AgSla1-D1-D2,6
same,SPOT peptide array binding signal intensity,AgSla1-D3,1
same,SPOT peptide array binding signal intensity,CaAbp1-D1,2
same,SPOT peptide array binding signal intensity,CaAbp1-D2,4
same,SPOT peptide array binding signal intensity,CaBbc1,0.5
same,SPOT peptide array binding signal intensity,CaBem1-D1,≤ 0
same,SPOT peptide array binding signal intensity,CaBzz1-D1,89
same,SPOT peptide array binding signal intensity,CaBzz1-D2,9.5
same,SPOT peptide array binding signal intensity,CaCyk3,≤ 0
same,SPOT peptide array binding signal intensity,CaFus1,16
same,SPOT peptide array binding signal intensity,CaHof1,≤ 0
same,SPOT peptide array binding signal intensity,CaHse1,≤ 0
same,SPOT peptide array binding signal intensity,CaLsb1,0.75
same,SPOT peptide array binding signal intensity,CaLsb4,≤ 0
same,SPOT peptide array binding signal intensity,CaMyo5,13.5
same,SPOT peptide array binding signal intensity,CaNbp2,17.5
same,SPOT peptide array binding signal intensity,CaRvs167,≤ 0
same,SPOT peptide array binding signal intensity,CaRvs167-3,1.5
same,SPOT peptide array binding signal intensity,CaSho1,28
same,SPOT peptide array binding signal intensity,CaSla1-D1-D2,≤ 0
same,SPOT peptide array binding signal intensity,CaSla1-D3,≤ 0
same,SPOT peptide array binding signal intensity,ScAbp1,0.5
same,SPOT peptide array binding signal intensity,ScBbc1,2.5
same,SPOT peptide array binding signal intensity,ScBem1-D1,0.5
same,SPOT peptide array binding signal intensity,ScBzz1-D1,3
same,SPOT peptide array binding signal intensity,ScBzz1-D2,8.5
same,SPOT peptide array binding signal intensity,ScCyk3,≤ 0
same,SPOT peptide array binding signal intensity,ScFus1,≤ 0
same,SPOT peptide array binding signal intensity,ScHof1,≤ 0
same,SPOT peptide array binding signal intensity,ScHse1,4
same,SPOT peptide array binding signal intensity,ScLsb1,≤ 0
same,SPOT peptide array binding signal intensity,ScLsb2,≤ 0
same,SPOT peptide array binding signal intensity,ScLsb3,≤ 0
same,SPOT peptide array binding signal intensity,ScLsb4,4
same,SPOT peptide array binding signal intensity,ScMyo3,372
same,SPOT peptide array binding signal intensity,ScMyo5,91
same,SPOT peptide array binding signal intensity,ScNbp2,≤ 0
same,SPOT peptide array binding signal intensity,ScPex13,≤ 0
same,SPOT peptide array binding signal intensity,ScRvs167,≤ 0
same,SPOT peptide array binding signal intensity,ScSho1,3
same,SPOT peptide array binding signal intensity,ScSla1-D1-D2,≤ 0
same,SPOT peptide array binding signal intensity,ScSla1-D3,1.5
same,SPOT peptide array binding signal intensity,SpAbp1-D1,≤ 0
same,SPOT peptide array binding signal intensity,SpBbc1,≤ 0
same,SPOT peptide array binding signal intensity,SpBzz1-D1,237
same,SPOT peptide array binding signal intensity,SpBzz1-D2,1.25
same,SPOT peptide array binding signal intensity,SpCyk3,≤ 0
same,SPOT peptide array binding signal intensity,SpHof1,≤ 0
same,SPOT peptide array binding signal intensity,SpHof1-2,≤ 0
same,SPOT peptide array binding signal intensity,SpHof1-3,0.5
same,SPOT peptide array binding signal intensity,SpHse1,1
same,SPOT peptide array binding signal intensity,SpLsb1,≤ 0
same,SPOT peptide array binding signal intensity,SpLsb4,≤ 0
same,SPOT peptide array binding signal intensity,SpMyo1,49.8
same,SPOT peptide array binding signal intensity,SpNbp2,1.5
same,SPOT peptide array binding signal intensity,SpPex13,≤ 0
same,SPOT peptide array binding signal intensity,SpRvs167,3.33
same,SPOT peptide array binding signal intensity,SpSla1-D1-D2,≤ 0
same,SPOT peptide array binding signal intensity,SpSla1-D3,≤ 0
QPWTDQFEKLEKEVS,SPOT peptide array binding signal intensity,AgAbp1,≤ 0
same,SPOT peptide array binding signal intensity,AgBbc1,≤ 0
same,SPOT peptide array binding signal intensity,AgBem1-D1,15
same,SPOT peptide array binding signal intensity,AgBzz1-D1,≤ 0
same,SPOT peptide array binding signal intensity,AgBzz1-D2,22
same,SPOT peptide array binding signal intensity,AgCyk3,1.5
same,SPOT peptide array binding signal intensity,AgFus1,≤ 0
same,SPOT peptide array binding signal intensity,AgHof1,≤ 0
same,SPOT peptide array binding signal intensity,AgHse1,26
same,SPOT peptide array binding signal intensity,AgLsb1,≤ 0
same,SPOT peptide array binding signal intensity,AgLsb4,≤ 0
same,SPOT peptide array binding signal intensity,AgMyo5,1.5
same,SPOT peptide array binding signal intensity,AgNbp2,≤ 0
same,SPOT peptide array binding signal intensity,AgRvs167,0.167
same,SPOT peptide array binding signal intensity,AgSho1,≤ 0
same,SPOT peptide array binding signal intensity,AgSla1-D1-D2,≤ 0
same,SPOT peptide array binding signal intensity,AgSla1-D3,≤ 0
same,SPOT peptide array binding signal intensity,CaAbp1-D1,≤ 0
same,SPOT peptide array binding signal intensity,CaAbp1-D2,≤ 0
same,SPOT peptide array binding signal intensity,CaBbc1,3.5
same,SPOT peptide array binding signal intensity,CaBem1-D1,≤ 0
same,SPOT peptide array binding signal intensity,CaBzz1-D1,≤ 0
same,SPOT peptide array binding signal intensity,CaBzz1-D2,≤ 0
same,SPOT peptide array binding signal intensity,CaCyk3,≤ 0
same,SPOT peptide array binding signal intensity,CaFus1,≤ 0
same,SPOT peptide array binding signal intensity,CaHof1,0.5
same,SPOT peptide array binding signal intensity,CaHse1,≤ 0
same,SPOT peptide array binding signal intensity,CaLsb1,0.5
same,SPOT peptide array binding signal intensity,CaLsb4,≤ 0
same,SPOT peptide array binding signal intensity,CaMyo5,≤ 0
